High-throughput results as filed in PubChem BioAssay.
GoLoco inh red = blocks human Gai1 binding to RGS12 GoLoco peptide, red readout; P63096; Gai1:RGS12 GoLoco peptide FP, rhodamine, 10 min; Potency, µM (top dose mostly 61.6 µM), actives largely listed as inhibitors; actives 0.44% (n = 230,000); AID 880; active means well fitted inhibition curve with a large enough effect, not every such curve was filed as active; inactive means no such curve, though single readings can be large or run the other way; further: nearly all actives have a fitted effect of over 30% in size
Menin-MLL FL inh = displaces fluorescein MLL peptide from human menin; AID 1766; FP activity change, % at 61.4 µM; 290,000 tested, under 10 active; Fluorescence polarization, fluorescein-MLL peptide displacement from menin; active means well fitted curve in the direction sought with a large enough effect in the polarisation, not every such curve was filed as active; inconclusive means small, poorly fitted or top-dose-only effect, or effect the other way, or a change in a side signal; inactive means no such curve, though single readings can be large or run the other way; the % refers to the polarisation
CXXC DNA block = MLL CXXC-DNA interaction inhibition | Q03164 | MLL-CXXC / FITC-HOXA9 DNA fluorescence polarization | Potency, µM (titrated, usually from 115 µM), actives largely listed as inhibitors | actives 0.037% (n = 290,000) | AID 2662; active means well fitted inhibition curve with a large enough effect in the polarisation, with a control signal flat, not every such curve was filed as active; inconclusive means small, poorly fitted or top-dose-only effect, or effect the other way, or a change in a side signal; inactive means no such curve, though single readings can be large or run the other way; the % refers to the polarisation
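Steps: dispense CXXC domain solution (7 uM) → pin compounds or unlabeled HOX-A9 DNA control → 5 min ambient → add FLSN-HOX-A9 solution (50 nM) → spin → 30 min ambient → fluorescence polarization. Tris pH 7.5/NaCl/DTT/BSA buffer.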
TR SRC2 fluor cs = alters Texas Red total fluorescence, flagging assay interference. Potency, µM (doses to about 106 µM). TRb/SRC2 Texas Red total fluorescence interference. actives 0.29% (n = 280,000); active means well fitted curve in either direction with a large enough effect; inconclusive means small, poorly fitted or top-dose-only effect
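Human TRβ ligand-binding domain (0.6 uM) and Texas Red SRC2 peptide (20 nM) in Tris buffer with 1 uM T3 and 5% DMSO were incubated with pinned compound for 5 hr at ambient temperature. Total fluorescence was computed as S + 2P (555/632 nm).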
TRb SRC2 PPI = inhibitors of human thyroid hormone receptor beta-SRC2 interaction | TRbeta-SRC2 peptide binding, fluorescence polarization; receptor liganded with 1 µM T3 | P10828 | AID 1469 | actives 0.065% (n = 280,000) | Potency, µM (top dose mostly 106 µM), most hits filed as inhibitors; active means well fitted inhibition curve with a large enough effect; inconclusive means small, poorly fitted or top-dose-only effect, or effect the other way; further: nearly all actives have a fitted effect of over 50% in size
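Human TRb LBD (0.6 uM) plus Texas Red-labeled SRC2 peptide (20 nM), 1uM T3, 5% DMSO, 5 hr at ambient temperature. Decreased polarization (555/632 nm) flags inhibition; data normalized to free and bound peptide controls.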
Menin-MLL TR inh = inhibitors of human menin-MLL interaction, mutant MLL peptide; O00255; Menin + Texas Red MLL mutant peptide, fluorescence polarization; Potency, µM (doses to about 61.6 µM), most hits filed as inhibitors; actives 0.23% (n = 270,000); AID 1768; active means well fitted inhibition curve with a large enough effect in the polarisation, with a control signal flat, not every such curve was filed as active; inconclusive means small, poorly fitted or top-dose-only effect, or effect the other way, or a change in a side signal; inactive means no such curve, though single readings can be large or run the other way; the % refers to the polarisation
Target sequence (O00255 whole entry, looked up): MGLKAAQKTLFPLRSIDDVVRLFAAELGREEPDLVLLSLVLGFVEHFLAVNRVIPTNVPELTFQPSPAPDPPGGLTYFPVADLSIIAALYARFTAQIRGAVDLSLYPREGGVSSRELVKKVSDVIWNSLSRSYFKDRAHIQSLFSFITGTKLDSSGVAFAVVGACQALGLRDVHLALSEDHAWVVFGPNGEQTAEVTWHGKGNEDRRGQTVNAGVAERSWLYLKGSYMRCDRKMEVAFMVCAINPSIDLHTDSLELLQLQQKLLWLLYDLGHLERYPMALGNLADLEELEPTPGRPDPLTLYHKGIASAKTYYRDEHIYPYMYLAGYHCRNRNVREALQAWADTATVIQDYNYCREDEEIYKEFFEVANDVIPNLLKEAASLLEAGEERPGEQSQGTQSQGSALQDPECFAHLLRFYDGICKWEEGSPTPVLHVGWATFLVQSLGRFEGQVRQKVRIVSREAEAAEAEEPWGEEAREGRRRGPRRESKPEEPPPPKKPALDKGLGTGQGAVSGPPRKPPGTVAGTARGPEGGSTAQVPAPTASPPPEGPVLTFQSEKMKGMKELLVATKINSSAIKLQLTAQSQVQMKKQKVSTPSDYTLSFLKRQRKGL
Numbers stand for hits; n = inactive; u = inconclusive; x = not tested or not shown; ! = not active in a repeat; [ ] = dose if it differs, or a comment. Most compounds without a hit are left out; they make up all but 0.5% or so of the library.

SMILES	GoLoco inh red	Menin-MLL FL inh	CXXC DNA block	TR SRC2 fluor cs	TRb SRC2 PPI	Menin-MLL TR inh
Cn1c(=O)cc2c3c(c(N4CCCCC4)ccc31)C(=O)c1ccccc1-2	15.8µM	u	u	u	u	x
COc1ccc(Br)cc1CNc1ccc(O)cc1	20µM	n	n	u	8.91µM	u
O=Cc1c2[nH]c3ccccc3c2cc2[nH]c3ccccc3c12	n	u	x	n	n	u
CCCCNc1c2c3c(cccc3n(C)c1=O)C(=O)c1ccccc1-2	14.1µM	u	u	n	n	n
C=CCOc1c(Cl)cc(CNc2ccc(N(C)C)cc2)cc1OC	22.4µM	u	n	n	n	u
Cc1ccsc1C=Nc1ccc(O)cc1	n	n	n	n	31.6µM	u
Cc1ccc(CNC(=O)Cn2c(=O)cc(C)c3c(C)nn(-c4cccc(F)c4)c32)cc1	x	x	x	n	n	x
CC1=CC(=O)c2c(O)ccc(O)c2C1=O	25.1µM	u	31.6µM	22.4µM[quencher]	n	u
CCn1cc(C(=O)NCCc2ccc(OC)c(OC)c2)c(=O)c2cc(S(=O)(=O)N3CCOCC3)ccc21	x	n	n	n	n	15.8µM
COc1cc(/C=C2/C(=O)N(c3ccc(C(=O)O)cc3)N=C2C)cc(OC)c1O	x	n	n	x	x	u
CCOC(=O)C1CCN(C(=O)c2ccc3c(c2)sc2nc(-c4ccc(OC)cc4)cn23)CC1	x	x	x	316µM[quencher]	n	x
Oc1ccc(-c2nc3ccccc3s2)c(O)c1	n	n	n	n	n	x
CC(C)c1ccc(NC(=O)CN2C(=O)c3cccc4cccc2c34)cc1	x	x	x	n	n	x
CC[n+]1c(C)cc2c(sc3ccccc32)c1C	4.47µM	n	n	n	n	n
CCCCCc1ccc(OCCC[n+]2ccccc2)c(CCCCC)c1	n	n	n	n	70.8µM	x
Cc1ccc(-c2cn3c(n2)sc2cc(C(=O)NCc4cccs4)ccc23)cc1	x	x	x	3.16µM[quencher]	n	x
CC(=O)Nc1ccc(Nc2c3c4c(cccc4n(C)c2=O)C(=O)c2ccccc2-3)cc1	14.1µM	u	n	n	n	n
CCC/C(=N\OCC)C1=C(O)CC(O)(CC(C)S(=O)(=O)CC)CC1=O (stereo not drawn)	x	x	x	n	n	x
Cc1[nH]n(-c2ccccc2)c(=S)c1C=Nc1ccc([N+](=O)[O-])cc1	12.6µM	n	n	n	n	n
Cc1cc(O)c(C=Nc2cccc(Cl)c2)c(=O)o1	n	u	n	44.7µM[fluorescent]	u	u
CC(=O)Nc1ccc(NC2=CC(=O)c3ccccc3C2=O)cc1	x	n	n	x	x	u
O=C(Cn1c(-c2cccs2)cc2cc(Cl)ccc21)N1CCN(c2ccccc2F)CC1	x	x	x	n	n	x
Cn1c(=O)c(NC2CCCCC2)c2c3c(cccc31)C(=O)c1ccccc1-2	0.794µM	u	u	n	n	u
COc1cc(CNc2ccc(N3CCCC3)cc2)cc(Cl)c1OC	n	n	n	n	n	28.2µM
CCOc1cccc(CNc2ccc(O)cc2)c1OCc1ccc(Cl)cc1	n	n	n	u	35.5µM	31.6µM
SMILES	GoLoco inh red	Menin-MLL FL inh	CXXC DNA block	TR SRC2 fluor cs	TRb SRC2 PPI	Menin-MLL TR inh
CC1=CC(=O)C2=C(C)C[C@@H]3OC(=O)[C@@H](C)[C@H]3C=C12	n	n	x	n	n	n
CCCCCC(CC)COC(=O)CC(C(=O)OCC(CC)CCCC)S(=O)(=O)O (stereo not drawn)	x	n	x	x	x	n
COc1ccc(N2CCN(c3oc(-c4ccccc4C)nc3S(=O)(=O)c3ccccc3)CC2)cc1	x	x	x	n	n	x
Cc1cc(C)nc(SCC(=O)N/N=C/c2cccn2-c2ccc(O)cc2)n1	3.16µM	n	n	n	n	n
O=C1C=C(N2CCN(c3ccccn3)CC2)C(=O)c2c(O)ccc(O)c21	n[14.2 µM]	x	x	x	x	x
CC1N(C)c2cc(NC(=O)c3ccco3)ccc2C1(C)C (stereo not drawn)	n	n	n	44.7µM[fluorescent]	u	u
CCc1ccc2occ(CC(=O)Nc3c(C(=O)Nc4ccc(C)cc4)oc4ccccc34)c2c1	x	x	x	1122µM[quencher]	n	x
COC(CNC(=O)c1cccnc1)OC	n	n	n	n	n	u
COc1ccc(F)cc1S(=O)(=O)Nc1cccc(-c2ccc(N3CCC(C)CC3)nn2)c1	x	x	x	6.31µM[quencher]	n	x
CC1CCc2nc3ccc(S(=O)(=O)N4CCC(C(=O)NCc5ccccc5Cl)CC4)cc3c(C(=O)O)c2C1 (stereo not drawn)	x	n	u	20µM[quencher]	n	u
Cc1nc2ccc(S(=O)(=O)N(C)CC(=O)Nc3ccc(C(C)C)cc3)cc2s1	x	x	x	n	n	x
CCOc1ccc2noc3c2c1C(=O)c1ccccc1-3	n	u	u	u	50.1µM	8.91µM
COc1ccc2c3c(c(=O)oc2c1)C1O[C@](CCCCN2C(=O)c4ccccc4C2=O)(Cc2cc(OC)c(OC)cc21)O3	x	n[11.7 µM]	n[23 µM]	x	x	n[11.7 µM]
CCOc1ccc(-c2nonc2NC(=O)c2oc3ccc(F)cc3c2C)cc1	x	x	x	0.794µM[quencher]	n	x
COc1ccc(CNc2cc(-c3ccccc3Cl)ncn2)c(OC)c1	n	n	x	x	x	u
CCOC(=O)c1c(C)oc2nc(C)nc(NCCCN3CCN(c4ccccc4)CC3)c12	x	x	x	n	n	x
Cn1c(C(O)C(O)c2ccccc2)nc2ccccc21 (stereo not drawn)	n	n	n	n	n	n
Cc1nn(-c2ccccc2)c(N2CCCC2)c1/C=N/NC(=O)c1ccccc1O	n	n	n	n	n	n
Cc1sc2nc(SCc3nc(-c4ccccc4)no3)n(-c3ccccc3)c(=O)c2c1C	10µM	n	n	n	n	n
O=C(N/N=C/c1cc2c3c(c1O)CCCN3CCC2)c1ccccc1O	28.2µM	x	n	n	n	u
O=C(CSc1nnc(-c2ccccc2)o1)c1cccc([N+](=O)[O-])c1	x	x	x	11.2µM[quencher]	n	x
Oc1ccc(-c2cnns2)c(O)c1	1.26µM	n	n	n	n	n
CCOc1ccc(NC(=O)N2CCN(c3nnc(C)c4c(C)n(-c5ccccc5)nc34)CC2)cc1	x	x	x	0.0005µM[quencher]	n	x
CN(C)c1ccc(NC(=O)c2ccc3nsnc3c2)cc1	12.6µM	n	n	n	n	n
Cc1cc2c(n1-c1ccc(C(=O)NCCc3ccc(Cl)cc3)cc1)CCCC2	x	x	x	n	n	x
SMILES	GoLoco inh red	Menin-MLL FL inh	CXXC DNA block	TR SRC2 fluor cs	TRb SRC2 PPI	Menin-MLL TR inh
CCn1c(SCC(=O)N2CCCCCC2)nc2ccccc2c1=O	x	n	n	x	x	n
CCOc1cc(CNc2ccc(O)cc2)ccc1OCc1ccc(Cl)cc1Cl	n	n	n	n	28.2µM	u
O=C(/C=C/c1ccc(O)c(O)c1)OC1C[C@](O)(C(=O)O)C[C@@H](O)[C@H]1O (stereo partly drawn)	n	x	x	n	n	x
COc1ccc(Br)cc1CNc1ccc2[nH]c(=O)[nH]c2c1	n	n	n	n	n	n
O=C1c2ccccc2C(=O)c2c1cccc2N1CCCC1	n	n	n	n	n	n
COc1ccccc1C1=Nn2c(nc3sc(C(=O)Nc4ccccc4Cl)c(C)c3c2=O)SC1	x	x	x	n	n	x
CCOc1ccccc1CNc1ccc(O)cc1	n	n	n	u	28.2µM	28.2µM
CCn1c(C)nc2cc(C(=O)NNC(=S)Nc3ccc(Cl)cc3Cl)ccc21	n	n	n	8.91µM[quencher]	n	u
